# Measured values: the supplement of paper PMC6555819
# Columns and labels:
# Test in all cases: PBM binding z-score (relative to random genomic background probes); higher = stronger binding; sequences stand for … in GC…GCGATTGACAGCGTAGAATGAAGG
# [1] = system: FXR:RXRa (NR concentration 270 nM, RXRa partner concentration 90 nM)
# Summary of the method: (§1)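 Regression normalization was applied to scanned fluorescence from custom Agilent 4×180K protein-binding microarrays. Before scanning, arrays were incubated 1 h with ligand-free nuclear receptor dimers, and binding was detected with antibodies against each partner (one per run). Binding z-scores use the random background probes as reference.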
# [2] = system: LXRa:RXRa (NR concentration 270 nM, RXRa partner concentration 90 nM)
# Summary of the method: as §1
# [3] = system: LXRa homodimer (NR concentration 270 nM)
# Summary of the method: as §1
# [4] = system: LXRb:RXRa (NR concentration 270 nM, RXRa partner concentration 90 nM)
# Summary of the method: as §1
# [5] = system: LXRb homodimer (NR concentration 270 nM)
# Summary of the method: as §1
# [6] = system: PPARa:RXRa (NR concentration 270 nM, RXRa partner concentration 90 nM)
# Summary of the method: as §1
# [7] = system: PPARg:RXRa (NR concentration 180 nM, RXRa partner concentration 90 nM)
# Summary of the method: as §1
# [8] = system: PPARg:RXRa 270nM:90nM, anti-RXR (NR concentration 270 nM, RXRa partner concentration 90 nM)
# Summary of the method: as §1
# [9] = system: PPARg:RXRa 30nM:10nM, anti-RXR (NR concentration 30 nM, RXRa partner concentration 10 nM)
# Summary of the method: as §1
# [10] = system: PPARg:RXRa 90nM:30nM, anti-RXR (NR concentration 90 nM, RXRa partner concentration 30 nM)
# Summary of the method: as §1
Sequence,PBM binding z-score [1],PBM binding z-score [2],PBM binding z-score [3],PBM binding z-score [4],PBM binding z-score [5],PBM binding z-score [6],PBM binding z-score [7],PBM binding z-score [8],PBM binding z-score [9],PBM binding z-score [10]
TTACCAAGGTGAAGGTCATTGATCCCTCTGTAGA,4.39,4.39,2.26,3.7,-0.235,4.36,5.26,5.49,3.52,5.38
CTACCGAGGTGAACAAGGTCGTTGATTACTATTC,1.49,1.66,0.107,2.37,-0.186,3.16,1.79,1.8,0.0798,0.754
CCAGACAGGTGACAAGGTAACTCAGCCTCGATTA,0.0849,0.145,-0.212,-0.039,-0.466,0.6,0.825,0.508,-0.365,0.0365
CAAACTAGGTCAAGAGGTCGAAGTCCGCTTCCCG,5.04,4.11,1.22,2.77,0.502,5.23,8.83,7.41,5.95,7.63
TAGCCTAGCTCATTGGGCCAGTATAGTACGCATC,-0.7,-0.917,-0.393,-0.751,-0.9,-0.564,0.238,-0.576,-0.321,-0.323
CCTACTGGGCCATTCCGAGGTCATTGATCATATG,2.71,3.36,4.85,3.28,0.27,3.5,1.58,2.59,0.281,1.54
AGAGTGAGGTTATTAAGATCAGGGAATTGCGGTC,1.77,1.58,0.813,1.94,0.987,2.46,0.616,1.31,0.245,1.12
TTTTGTAGATCAACAGGAGGTTAAGAAAGATCGA,0.519,1.38,0.44,1.16,0.116,1.7,0.596,1.25,1.03,1.29
CAAACTAGGTCAAAGCTCAAAGTCGAGCCAACCA,4.62,3.4,0.633,2.4,0.592,5.71,10.2,8.74,9.03,9.54
CAGCCTAGGTCAGGGCCACTATAGGAGGAACGTT,1.85,1.24,-0.48,0.816,-0.559,2.18,1.36,1.27,-0.111,0.592
CGTCCAAGCTCAGAGAGGTCAGTGAATGCCGAGT,1.33,1.41,0.781,1.52,-0.498,2.19,-0.188,0.558,-0.581,-0.0568
CGTCAAAGTTCGACTAAGGTAACGTAAAGCACGC,1.87,1.33,0.0441,1.16,0.121,1.88,1.33,2.15,0.439,1.37
CCTGCTAGGTCAATGGCCAGCTAAAGCAGCTCGC,3.11,2.72,-0.17,1.39,-0.454,2.73,1.84,2.65,0.293,1.8
CGAACTAGGTCATTGACAGGACAGAGAATAGTAA,4.59,3.18,0.538,1.92,0.12,4.71,7.41,6.39,3.83,6.06
TAGTCTAGGTCATTCAGGGGCCAGTATAGAAAGC,4.17,4.28,2.05,3.15,3.06,4.05,4.7,4.38,2.33,3.77
GATACAGGGTCAAGGCGAGAGTACGCGTATTGAT,6.79,4.05,-0.0981,3.74,0.243,5.39,5.7,5.39,2.2,4.05
CAAACTAGGTCAAGGTCAAAGGCGGTTTGTGCCA,6.43,5.36,3.25,4.34,1.01,5.91,9.82,8.02,6.66,8.34
TCTAGTTGTTCACGGAGGTCACACACGACGGGTA,2.82,3.29,2.83,3.17,0.94,3.66,1.84,2.89,3.43,3.07
CCTAGTTGGTCAGGAGGTCGCACACCGGATATGA,1.17,0.794,0.375,0.833,0.0283,1.59,1.06,1.73,0.24,1.19
CCTAGCACGCCAATCTGGGTCACTCAAGGCTTGA,0.513,0.503,-0.0137,0.788,-0.333,2.88,1.61,2.16,-0.246,1.13
CCTAGCAGGCTAATCTGGGTCACTCAAGGCTTGA,0.577,3.74,0.0725,1.2,-0.635,3.14,2.13,2.31,0.292,1.49
ACTATTAGTTGACCTAGGGCAACCGATACGACGC,1.76,2.47,2.09,2.31,1.09,2.52,1.71,1.48,0.386,0.958
GCTGCTACGTCAACTGATGGTCAGCTAAAGCTCG,-0.601,-0.63,-0.84,-0.799,-1.1,-0.483,-0.201,-0.736,-0.808,-0.829
